Assay [1] can be described thus: KB-3-1 P-gp reporter qHTS against the NCATS DSHEA and TCM libraries (AID 1919975). Note: 0% is about no effect. Conditions: KB-3-1 parental cells, CellTiter-Glo luminescence viability, 72 h; series mostly up to 26.1 µM. The method, boiled down: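 CellTiter-Glo luminescence viability readout; KB-3-1 parental cells, 500/well, attached ~4 h, then compound for ~72 h, 37C, 5% CO2. Bortezomib intraplate control.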
For orientation: Quantitative high-throughput screening tests each substance at several concentrations.

Assay [2] has as its target Cytochrome P450 1A2 (Homo sapiens) (UniProt P05177). As to the kind of experiment: qHTS for inhibitors of CYPIA2 against the NCATS DSHEA and TCM libraries (AID 1919976). Note: potency is the fitted concentration of half-maximal effect. Conditions: recombinant CYP1A2 enzyme activity, luminescence; series mostly up to 37 µM. Put shortly: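 Furafylline served as the plate control. Compounds met CYP1A2 and pro-luciferin substrate 15 min before NADPH regeneration solution (1x) was added; after 30-45 min at RT, P450-Glo reagent was added for 30 min and luminescence was measured.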

Assay [3] can be described thus: qHTS Counterscreen for compound interference against the NCATS DSHEA and TCM libraries (AID 1919978).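 Note: compounds preincubated with 1 µM D-luciferin or buffer before detection reagent; % of control where 0% means no effect.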 As to conditions: firefly luciferase detection reagent interference, luminescence. Put shortly: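 Luminescence counterscreen for detection-kit interference: compounds at 19.5 nM–39.8 uM final, 15 min RT with 1 uM D-luciferin or buffer only; detection reagent added, 30 min RT, then read.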

Assay [4] has as its target Nuclear receptor subfamily 1 group I member 2 (Homo sapiens) (UniProt O75469). As to the kind of experiment: Dual reporter qHTS for antagonist of Pregnane X Receptor (hPXR) against the NCATS DSHEA and TCM libraries: Luminescence Readout (AID 1920060). Note: 0% is about no effect. As to conditions: hPXR dual reporter cells, luciferase luminescence, antagonist mode; series mostly up to 40 µM. The method, boiled down: (§1)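 hPXR-Luc HepG2 cells exposed 24 h at 37 C to compounds with 2 uM rifampicin in antagonist mode; luciferase luminescence measured by ONE-Glo, with CellTiter-Fluor viability read beforehand.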

Assay [5] can be described thus: Dual reporter qHTS for antagonist of Pregnane X Receptor (hPXR) against the NCATS DSHEA and TCM libraries: Fluorescence Readout (AID 1920061). Note: 0% is about no effect. Conditions: PXR dual reporter cells, antagonist mode; series mostly up to 40 µM. The method, boiled down: as §1
Assay [6] can be described thus: qHTS Assay for Identification of Small Molecule Antagonists for Thrombopoietin (TPO) Signaling Pathway (AID 918). Note: potency is the fitted concentration of half-maximal effect; nearly all actives have a fitted effect of over 60% in size. As to conditions: TPO-dependent cell signaling reporter, antagonist mode. The method, boiled down: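 Antagonist mode at EC50 TPO (26 pM) in IL-3-free medium; murine Ba/F3 cells with human TPO receptor and GPIIb-promoter luciferase, 24 hrs at 37 C before luminescent detection.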

In assay [7] the test system is CP262. In words: qHTS profiling for inhibitors of Plasmodium falciparum proliferation (AID 504749).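 Note: 0% = DMSO vehicle and full inhibition = artemisinin control; nearly all actives have a fitted effect of over 60% in size.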 Conditions: P. falciparum in erythrocytes, SYBR Green DNA, 72 h; series mostly up to 28.7 µM. Put shortly:
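In a 72 h erythrocytic culture (37 C, humidified, 5% CO2) at 2.5% hematocrit and 0.3% starting parasitemia, compounds were tested; SYBR Green I in detergent lysis buffer stained parasite DNA overnight.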

The nature of assay [8]: Cytometric Cell-Based qHTS for Inhibitors of the mTORC1 Signaling Pathway in MEF (Tsc2-/-, p53-/-) Cells (AID 2660).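 Note: percent of cells above a phospho-rpS6 to PI ratio cutoff in each well; plate controls were DMSO for no effect and rapamycin for full effect.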 Conditions: mTORC1 pathway cytometry; series mostly up to 38.3 µM. Put shortly: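 Tsc2-/-, p53-/- MEFs (empty vector) exposed to compound 24 h at 37 C, fixed, stained with Alexa-488 anti-phospho-rpS6 Ser235/236 and propidium iodide. Acumen laser scanning; phospho-S6/PI ratio thresholded against 7.5 nM rapamycin, reported as % positive cells.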

Assay [9] in a line: High Content Imaging Cell-Based qHTS for Inhibitors of the mTORC1 Signaling Pathway in MEF (Tsc2-/-, p53-/-) Cells (AID 2666).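 Note: percent of cells scored positive for phospho-rpS6 Ser235/236 immunostaining by imaging.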 Conditions: series mostly up to 38.3 µM. Put shortly: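 Tsc2-/-, p53-/- MEFs (empty-vector stable) grown in DMEM + 10% FBS were exposed to compounds for 24 hrs at 37 degree Celsius, fixed, and stained with Alexa-488 anti-phospho-rpS6 Ser235/236 plus Hoechst. Imaging gave the percentage of positive cells per well.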

Assay [10] can be described thus: High Content Imaging Cell-Based qHTS for Inhibitors of the mTORC1 Signaling Pathway in MEF Cells (AID 2667).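 Note: Tsc2-/- p53-/- MEFs stably re-expressing wild-type Tsc2 exposed 24 h; plate controls were DMSO wells for no effect and rapamycin control wells for full effect.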 As to conditions: series mostly up to 38.3 µM. Put shortly: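 Tsc2-/-, p53-/- MEFs stably re-expressing WT Tsc2, grown in DMEM + 10% FBS, were treated with compounds for 24 hrs at 37 degree Celsius, fixed, and stained with Alexa-488 phospho-rpS6 Ser235/236 antibody plus Hoechst; results given as % positive cells.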

Assay [11] can be described thus: Cytometry Cell-Based qHTS for Inhibitors of the mTORC1 Signaling Pathway in MEF cells (AID 2668).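 Note: Tsc2-/- p53-/- mouse embryonic fibroblasts stably re-expressing wild-type Tsc2; percent cells positive for phospho-rpS6 Ser235/236 relative to propidium iodide stain; plate controls were DMSO wells for no effect and 7.5 nM rapamycin control wells for full effect.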 As to conditions: mTORC1 pathway readout; series mostly up to 38.3 µM. The method, boiled down:
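Read-out: phospho-rpS6 Ser235/236 immunofluorescence normalized to propidium iodide intensity, scored as % active cells against a rapamycin (7.5 nM) threshold. Cells: Tsc2-/-, p53-/- MEFs stably expressing WT Tsc2, compound-treated 24 hrs at 37 degree Celsius.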

The target of assay [12] is Ubiquitin carboxyl-terminal hydrolase 2 (Homo sapiens) (UniProt O75604). In words: qHTS Validation Assay for Inhibitors of Ubiquitin-specific Protease USP2a Using CHOP2 as the Reporter (AID 463106).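 Note: plate controls were DMSO for no effect and full inhibition by NEM for full effect.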 Conditions: USP2a cleavage of CHOP2 reporter, enzymatic; series mostly up to 38.3 µM. Put shortly:
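Readout was coupled fluorescence (Ex 485/Em 531 nm), read 60 min after adding 25 nM final Ub-CHOP2 and 25 nM reporter substrate. Beforehand, 10 nM final USP2 core had 30 min at RT with compound in pH 8.0 buffer. Curves were fitted after normalization to NEM and flagged for artifacts using time-zero reads.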

The target of assay [13] is DNA polymerase III PolC-type (Bacillus subtilis (strain 168)) (UniProt P13267). In words: qHTS Validation Assay for the Inhibitors of DNA Replication in Gram-Positive Bacteria (AID 485295).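 Note: reconstituted holoenzyme with PolC plus beta clamp SSB and primase; PicoGreen fluorescence of double-stranded DNA made on primed circular M13 template; 0% = DMSO wells and -100% = EDTA-quenched background wells.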 Conditions: Gram-positive bacterial DNA replication assay; series mostly up to 57.1 µM. The method, boiled down:
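PicoGreen fluorescence (ex 480–485/em 535–540 nm) reports dsDNA synthesized on ssM13Gori template with dNTPs/NTPs. Enzyme: holoenzyme rebuilt from purified PolC, beta subunit, SSB and primase. Compound preincubated before substrate addition; RT throughout.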

Assay [14] addresses Tumor susceptibility gene 101 protein (Homo sapiens) (UniProt Q99816). As to the kind of experiment: qHTS Validation Assay for Iinhibitors of HIV-1 Budding by Blocking the Interaction of PTAP/TSG101 (AID 485342; calls by dose curve; note: 0% is about no effect). Conditions: TSG101-PTAP binding, fluorescence polarization, 4-point titration; series mostly up to 115 µM. The method, boiled down:
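FP read-out: FITC-PTAP peptide, 50 nM final, binding Tsg101 binding domain, 10 uM final; 20 min r.t.; 10 mM HEPES pH 7.5, 0.15 M NaCl, 0.01% Tween 20, 3 mM EDTA, 0.1 mM TCEP.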

Assay [15] is described as follows: qHTS Validation Assay to Find Inhibitors of Chronic Active B-Cell Receptor Signaling (AID 485345; active = well fitted curve in the direction sought with a large enough effect in the main read-out, with a control signal flat, not every such curve was filed as active;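 note: 0% = untreated basal cells and 100% = 10 µM MG-132 proteasome inhibitor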). Conditions: ABC-DLBCL cells, chronic BCR signaling reporter, CBG luciferase; series mostly up to 46.1 µM. The method, boiled down: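 Read-out: ratio of filter-corrected green (IkappaBalpha fusion) to red (native) luciferase signal in doxycycline-induced TMD8 cells after 4 h at 37C. Titration spanned 46 uM–3 nM; Data were normalised to basal cells and 10 uM MG-132 wells.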

In assay [16] the target is Beta-2 adrenergic receptor (Homo sapiens) (UniProt P07550). As to the kind of experiment: qHTS validation assay of beta-arrestin-biased ligands of beta2-adrenergic receptor (AID 485366). Note: 0% is about no effect. Conditions: cell-based beta-arrestin recruitment to ADRB2, qHTS; series mostly up to 46.1 µM. Put shortly:
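qHTS, Tango cells, 1500 cells/well, DMEM + 1% FBS. Cpd 18 hr at 37 degrees C. Luciferin/ATP/CoA detection mix, 15 min RT, luminescence read. %Activity from corrected signal; CRC fit, curve class.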

Assay [17] addresses ATP-dependent 6-phosphofructokinase (Trypanosoma brucei brucei) (UniProt O15648). In words: qHTS Validation Assay to Find Inhibitors of T. brucei phosphofructokinase (AID 485368). As to conditions: T. brucei PFK enzyme assay, qHTS 7-point titration; at 57.5 µM (top of the series). The method, boiled down: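 Luminescent ADP detection measures PFK turnover of fructose-6-phosphate (0.5 mM) with ATP (0.1 mM) at pH 8.0. Reaction runs 45 min at room temperature with 1.25 nM enzyme; inhibitors tested as titrations up to 57 uM.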

The target in assay [18] is Thioredoxin reductase 1, cytoplasmic (Rattus norvegicus) (UniProt O89049). In words: qHTS Assay for Substrates of Mammalian Selenoprotein Thioredoxin Reductase 1 (TrxR1) (AID 488772).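 Note: 0% is about no effect; a drop in NADPH fluorescence below the no-compound background marks a TrxR1 substrate.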 Conditions: purified TrxR1, NADPH consumption substrate assay; series mostly up to 57.1 µM. The method, boiled down:
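In this dual-purpose format, potential substrates are identified from the first fluorescence read after selenite addition, not from the 8-minute delta. Rat enzyme is preincubated with NADPH and then with compound at ~22 deg C.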

Assay [19] shares this target. In words: qHTS Assay for Inhibitors of Mammalian Selenoprotein Thioredoxin Reductase 1 (TrxR1) (AID 488773).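 Note: drop in NADPH fluorescence over an 8 min run after selenite addition; % is set by controls: 0 for no effect and ±100 for the full control effect; nearly all actives have a fitted effect of over 40% in size.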 As to conditions: purified TrxR1 enzyme activity; series mostly up to 57.1 µM. The method, boiled down: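 Inhibition is scored from the loss of NADPH fluorescence between first and last reads of an 8-min kinetic run. Selenite (400 uM) was the substrate, added after 15 min compound preincubation at room temperature.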

In assay [20] the target is Flap endonuclease 1 (Homo sapiens) (UniProt P39748). As to the kind of experiment: qHTS Validation Assay for the Inhibitors of Human Flap endonuclease 1 (FEN1) (AID 488816). Note: % is set by controls: 0 for no effect and ±100 for the full control effect. Conditions: FEN1 nuclease activity, fluorogenic DNA substrate; series mostly up to 57.1 µM. Put shortly: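 qHTS format: compounds and 10 nM FEN1 incubated 15 min at room temperature before adding 50 nM substrate. Cleavage followed by reads at 0 and 15 min; normalized data fitted to a four-parameter Hill curve.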
Sequence of Flap endonuclease 1 (Homo sapiens) (P39748 whole entry, looked up): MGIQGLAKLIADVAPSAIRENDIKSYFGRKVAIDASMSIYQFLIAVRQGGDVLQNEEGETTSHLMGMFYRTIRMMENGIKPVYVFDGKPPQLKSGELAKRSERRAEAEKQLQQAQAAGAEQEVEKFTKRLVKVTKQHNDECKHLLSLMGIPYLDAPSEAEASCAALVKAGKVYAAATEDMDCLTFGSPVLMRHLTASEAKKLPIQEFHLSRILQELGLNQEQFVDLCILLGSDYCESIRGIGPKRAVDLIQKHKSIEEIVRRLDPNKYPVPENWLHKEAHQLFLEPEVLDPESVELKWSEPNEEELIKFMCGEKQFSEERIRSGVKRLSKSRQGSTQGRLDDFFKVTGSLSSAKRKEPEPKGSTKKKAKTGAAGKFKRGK

Unmarked numbers belong to inactive results. Inconclusive results are not listed. The source made the active and inactive calls. Unless noted, calls come from the whole dose curve; as a rule, active = well fitted curve in the direction sought with a large enough effect; inconclusive = small, poorly fitted or top-dose-only effect, or another doubt; inactive = no such curve, though single readings can be large; an effect the other way counts as inactive or inconclusive.

Sequence of Thioredoxin reductase 1, cytoplasmic (Rattus norvegicus) (O89049 whole entry, looked up): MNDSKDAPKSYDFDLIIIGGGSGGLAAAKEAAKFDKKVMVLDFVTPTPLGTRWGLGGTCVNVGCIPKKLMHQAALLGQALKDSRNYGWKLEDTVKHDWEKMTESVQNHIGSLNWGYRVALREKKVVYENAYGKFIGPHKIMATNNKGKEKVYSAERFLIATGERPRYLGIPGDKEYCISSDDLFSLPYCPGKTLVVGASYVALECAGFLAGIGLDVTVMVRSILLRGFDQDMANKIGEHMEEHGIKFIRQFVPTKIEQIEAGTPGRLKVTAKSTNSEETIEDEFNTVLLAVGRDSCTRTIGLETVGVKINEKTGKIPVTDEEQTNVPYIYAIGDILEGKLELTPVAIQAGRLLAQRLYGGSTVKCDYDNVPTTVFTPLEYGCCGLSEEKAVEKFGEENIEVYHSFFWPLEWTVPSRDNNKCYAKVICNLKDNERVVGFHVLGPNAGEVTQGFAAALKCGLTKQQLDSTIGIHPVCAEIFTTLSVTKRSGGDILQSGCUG
Sequence of DNA polymerase III PolC-type (Bacillus subtilis (strain 168)) (P13267 whole entry, looked up): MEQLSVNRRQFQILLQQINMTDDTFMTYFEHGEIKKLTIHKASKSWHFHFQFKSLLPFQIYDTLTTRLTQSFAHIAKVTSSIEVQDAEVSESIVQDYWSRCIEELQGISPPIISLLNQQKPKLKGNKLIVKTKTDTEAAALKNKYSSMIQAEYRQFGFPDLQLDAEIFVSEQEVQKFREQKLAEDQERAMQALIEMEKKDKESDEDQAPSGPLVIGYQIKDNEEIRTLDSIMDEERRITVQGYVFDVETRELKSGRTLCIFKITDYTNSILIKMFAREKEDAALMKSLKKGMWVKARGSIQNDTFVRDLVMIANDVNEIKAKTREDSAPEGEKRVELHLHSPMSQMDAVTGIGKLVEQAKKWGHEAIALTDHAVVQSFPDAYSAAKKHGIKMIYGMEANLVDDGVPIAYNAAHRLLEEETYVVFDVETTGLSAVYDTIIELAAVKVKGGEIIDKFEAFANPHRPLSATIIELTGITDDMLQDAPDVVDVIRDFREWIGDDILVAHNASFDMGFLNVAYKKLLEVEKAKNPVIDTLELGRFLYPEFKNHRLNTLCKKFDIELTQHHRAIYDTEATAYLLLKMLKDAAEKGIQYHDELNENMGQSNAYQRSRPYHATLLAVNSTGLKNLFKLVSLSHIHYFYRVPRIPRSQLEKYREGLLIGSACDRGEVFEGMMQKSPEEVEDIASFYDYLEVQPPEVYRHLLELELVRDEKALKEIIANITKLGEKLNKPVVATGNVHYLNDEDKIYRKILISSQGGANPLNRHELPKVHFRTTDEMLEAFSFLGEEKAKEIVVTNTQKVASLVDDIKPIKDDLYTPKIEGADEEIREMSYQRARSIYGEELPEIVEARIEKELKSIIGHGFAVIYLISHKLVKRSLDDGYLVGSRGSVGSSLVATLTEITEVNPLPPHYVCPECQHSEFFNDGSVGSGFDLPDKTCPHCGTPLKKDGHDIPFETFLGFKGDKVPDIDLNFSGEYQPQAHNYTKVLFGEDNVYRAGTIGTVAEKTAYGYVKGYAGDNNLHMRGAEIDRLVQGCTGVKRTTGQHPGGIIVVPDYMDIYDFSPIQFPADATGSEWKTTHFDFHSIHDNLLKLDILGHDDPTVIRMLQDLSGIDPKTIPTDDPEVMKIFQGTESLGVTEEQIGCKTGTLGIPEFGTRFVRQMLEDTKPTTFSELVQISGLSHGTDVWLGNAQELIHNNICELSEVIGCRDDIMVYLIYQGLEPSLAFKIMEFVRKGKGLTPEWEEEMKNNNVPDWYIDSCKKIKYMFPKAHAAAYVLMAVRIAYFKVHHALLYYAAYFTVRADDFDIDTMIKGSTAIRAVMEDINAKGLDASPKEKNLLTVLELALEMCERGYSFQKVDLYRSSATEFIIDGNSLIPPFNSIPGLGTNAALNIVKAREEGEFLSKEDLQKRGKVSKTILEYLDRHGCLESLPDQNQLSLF
Sequence of Nuclear receptor subfamily 1 group I member 2 (Homo sapiens) (O75469 whole entry, looked up): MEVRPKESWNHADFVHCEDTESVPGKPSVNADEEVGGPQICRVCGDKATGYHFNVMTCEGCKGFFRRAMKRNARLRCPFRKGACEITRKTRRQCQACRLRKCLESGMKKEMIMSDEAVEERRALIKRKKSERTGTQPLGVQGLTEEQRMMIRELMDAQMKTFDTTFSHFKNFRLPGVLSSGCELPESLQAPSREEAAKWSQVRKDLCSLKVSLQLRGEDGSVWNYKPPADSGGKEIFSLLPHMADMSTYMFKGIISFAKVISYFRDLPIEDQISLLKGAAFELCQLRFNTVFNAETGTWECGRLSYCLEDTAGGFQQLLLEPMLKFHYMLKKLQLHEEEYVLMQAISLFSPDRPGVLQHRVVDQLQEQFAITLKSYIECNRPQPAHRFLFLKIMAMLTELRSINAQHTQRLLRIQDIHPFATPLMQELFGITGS
Sequence of Ubiquitin carboxyl-terminal hydrolase 2 (Homo sapiens) (O75604 whole entry, looked up): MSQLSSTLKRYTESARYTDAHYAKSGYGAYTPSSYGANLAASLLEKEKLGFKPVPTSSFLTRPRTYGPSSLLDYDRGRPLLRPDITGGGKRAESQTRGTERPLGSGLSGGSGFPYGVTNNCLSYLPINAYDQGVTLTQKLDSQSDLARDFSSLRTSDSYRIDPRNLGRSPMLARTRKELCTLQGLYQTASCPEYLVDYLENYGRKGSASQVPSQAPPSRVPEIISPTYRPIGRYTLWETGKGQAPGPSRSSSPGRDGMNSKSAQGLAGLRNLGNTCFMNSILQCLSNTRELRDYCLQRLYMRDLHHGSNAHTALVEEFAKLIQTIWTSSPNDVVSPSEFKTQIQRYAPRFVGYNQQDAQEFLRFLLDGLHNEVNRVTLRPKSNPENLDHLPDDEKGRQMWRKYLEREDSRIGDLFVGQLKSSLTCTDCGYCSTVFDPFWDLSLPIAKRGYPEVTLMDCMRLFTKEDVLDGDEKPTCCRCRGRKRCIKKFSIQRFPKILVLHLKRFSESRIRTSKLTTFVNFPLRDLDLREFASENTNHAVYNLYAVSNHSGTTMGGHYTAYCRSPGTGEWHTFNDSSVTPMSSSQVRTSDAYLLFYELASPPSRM
Sequence of Cytochrome P450 1A2 (Homo sapiens) (P05177 whole entry, looked up): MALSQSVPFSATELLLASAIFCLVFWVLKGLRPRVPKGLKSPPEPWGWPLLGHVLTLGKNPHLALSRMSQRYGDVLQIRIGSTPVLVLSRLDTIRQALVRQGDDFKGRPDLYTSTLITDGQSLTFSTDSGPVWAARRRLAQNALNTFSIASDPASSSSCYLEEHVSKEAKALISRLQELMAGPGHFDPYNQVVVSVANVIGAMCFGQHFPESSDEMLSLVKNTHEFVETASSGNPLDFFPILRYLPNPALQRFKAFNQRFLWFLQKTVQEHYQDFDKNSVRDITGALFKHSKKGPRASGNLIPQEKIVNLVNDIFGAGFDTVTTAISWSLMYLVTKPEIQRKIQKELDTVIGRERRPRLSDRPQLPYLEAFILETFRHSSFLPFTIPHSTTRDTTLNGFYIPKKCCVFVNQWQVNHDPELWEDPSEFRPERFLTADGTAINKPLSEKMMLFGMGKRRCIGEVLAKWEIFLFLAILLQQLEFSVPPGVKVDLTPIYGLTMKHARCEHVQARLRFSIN
Sequence of Tumor susceptibility gene 101 protein (Homo sapiens) (Q99816 whole entry, looked up, the tested form may be a part): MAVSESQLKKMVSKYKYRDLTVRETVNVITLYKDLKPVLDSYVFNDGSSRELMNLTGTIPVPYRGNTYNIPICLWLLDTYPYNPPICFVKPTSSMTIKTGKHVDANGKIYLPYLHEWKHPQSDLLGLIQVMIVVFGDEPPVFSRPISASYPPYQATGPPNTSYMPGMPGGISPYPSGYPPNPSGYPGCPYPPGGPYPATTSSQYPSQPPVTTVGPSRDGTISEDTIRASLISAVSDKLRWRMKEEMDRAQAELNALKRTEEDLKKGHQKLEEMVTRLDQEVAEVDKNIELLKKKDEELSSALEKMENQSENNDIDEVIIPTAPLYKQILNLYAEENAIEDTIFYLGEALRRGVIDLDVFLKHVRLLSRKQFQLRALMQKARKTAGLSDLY
Sequence of ATP-dependent 6-phosphofructokinase (Trypanosoma brucei brucei) (O15648 whole entry, looked up): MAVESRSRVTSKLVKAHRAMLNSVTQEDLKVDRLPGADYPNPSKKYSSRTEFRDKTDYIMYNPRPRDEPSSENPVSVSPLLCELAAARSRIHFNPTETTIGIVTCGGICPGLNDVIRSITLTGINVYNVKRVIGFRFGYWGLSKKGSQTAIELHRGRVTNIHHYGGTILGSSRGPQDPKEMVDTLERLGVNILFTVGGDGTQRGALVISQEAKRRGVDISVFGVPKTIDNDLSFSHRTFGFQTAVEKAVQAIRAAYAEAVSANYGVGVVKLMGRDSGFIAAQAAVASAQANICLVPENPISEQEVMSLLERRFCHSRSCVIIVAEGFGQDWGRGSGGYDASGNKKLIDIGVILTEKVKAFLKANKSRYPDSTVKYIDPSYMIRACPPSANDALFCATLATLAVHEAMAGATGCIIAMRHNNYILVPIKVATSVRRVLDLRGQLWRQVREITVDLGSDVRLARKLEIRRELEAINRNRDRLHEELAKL

`N#CC(O[C@@H]1O[C@H](CO[C@@H]2O[C@H](CO)[C@@H](O)[C@H](O)[C@H]2O)[C@@H](O)[C@H](O)[C@H]1O)c1ccccc1` (stereo not given in full): the result in assay [1], in assay [4] and in assay [5] was inactive. The Potency result in assay [2] is “inactive”. Also, the max response in assay [3] was -0.601%.

In the case of `C=C(C)[C@@H]1CCC(C)=C[C@H]1c1c(O)cc(CCCCC)cc1O`, the outcome in [1], in assay [4] and in assay [5] was inactive. Further, the Potency in assay [2] is 11.2 µM (active). Besides, the max response in assay [3] was 0.918%.

On to `NCC#Cc1ccccc1`, for which the Potency in [6] was 6.31 µM (active).

Consider `CCCC[N+]1(C)C2CC(OC(=O)C(CO)c3ccccc3)CC1C1OC12` (stereo not given), for which the Potency entry in assay [7] is “inactive”.

Regarding `CCCCN1C2CCC1CC(OC(c1ccc(F)cc1)c1ccc(F)cc1)C2` (stereo not given), in assay [6], the Potency was 10 µM (active).

With `CC12CCC3C(CCC4=C(O)C(=O)CCC43C)C1CCC2=O` (stereo not given), the result in assay [8], in assay [12], in assay [13], in [14], in [15] and in assay [16] was inactive. The call in assay [17], in [18], in assay [19] and in assay [20] was inactive. Also, the Potency entry in assay [9], in [10] and in assay [11] was “inactive” throughout.

With `C[C@H]1C2Cc3ccc(O)cc3[C@]1(C)CCN2CC1CC1`, the result in [8], in assay [12], in [13], in assay [14], in assay [15] and in [16] was inactive. Further, the call in assay [17], in assay [18], in assay [19] and in [20] was inactive. Moreover, the Potency result in [9], in assay [10] and in [11] was “inactive” throughout.

Consider `CC(C)(O)C1C2OC(=O)C1[C@]1(O)C[C@H]3O[C@]34C(=O)O[C@H]2[C@]14C` (stereo not given in full) (tested in a mixture with another compound), for which the Potency entry in [7] was “inactive”.

For the origin of these results see PubChem BioAssay (NCATS).
